In PubChem BioAssay (NCATS):
Inconclusive results are not listed. The source made the active and inactive calls. The call rests on the fitted dose curve; in most records, active means well fitted cell-killing curve with a large enough effect; inconclusive means small, poorly fitted or top-dose-only effect; inactive means flat fitted curve, though single readings scatter.

What was measured:
[1] = Cell Viability - LYMP2-017 (AID 972); conditions: LYMP2-017 lymphoblastoid cell viability; further: nearly all actives have a fitted effect of over 55% in size
Procedure, shortened: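 2500 cells/well, 5 h 37 C; cpd 24 h 37 C in complete medium; CellTiter-Glo, 30 min RT; luminescence (ATP). AC50 via Hill fit, qHTS.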

[2] = Cell Viability - LYMP2-019 (AID 973); conditions: LYMP2-019 lymphoblastoid cell line viability; further: nearly all actives have a fitted effect of over 55% in size
Procedure, shortened: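 Luminescent ATP read-out (CellTiter-Glo, 30 min room temperature) served as the viability measure after 24 hr treatment of lymphoblastoid cells at 37 C. Concentration-response data were fitted to the Hill equation for AC50.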

[3] = Cell Viability - LYMP2-021 (AID 974); conditions: LYMP2-021 lymphoblastoid cells viability;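 further: compound exposure lasts 24 hours at 37 °C; nearly all actives have a fitted effect of over 55% in size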
Procedure, shortened: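 Plate 2500 lymphoblastoid cells per well and incubate 5 hr at 37 C. Add compounds over a concentration range and incubate 24 hr at 37 C. Add CellTiter-Glo, wait 30 min at room temperature, read luminescence.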

[4] = Cell Viability - LYMP2-023 (AID 975); conditions: LYMP2-023 lymphoblastoid cell viability; further: nearly all actives have a fitted effect of over 55% in size
Procedure, shortened: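 2500 cells/well, 5 hr 37 C; cpd 24 hr 37 C; CellTiter-Glo, 30 min RT; luminescence. qHTS conc-response, Hill fit -> AC50. Pos ctrl tetraoctylammonium bromide.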

[5] = Cell Viability - LYMP2-025 (AID 976); conditions: LYMP2-025 lymphoblastoid cell viability
Procedure, shortened: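 Seed 2500 LYMP2-025 cells/well; 5 hr at 37 C; add compound; 24 hr at 37 C; add CellTiter-Glo; 30 min RT; read luminescence. AC50 from Hill-modelled concentration-response.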

[6] = Cell Viability - LYMP2-002 (AID 977); conditions: LYMP2-002 lymphoblastoid cell viability, qHTS;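 further: compound exposure lasted 24 h at 37 °C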
Procedure, shortened: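 Human lymphoblastoid LYMP2-002 cells, 2500 per well, exposed to compounds for 24 h at 37 C in complete medium; viability read as intracellular ATP by CellTiter-Glo luminescence, AC50 from Hill fits.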

[7] = Cell Viability - LYMP2-006 (AID 978); conditions: LYMP2-006 lymphoblastoid cell viability, qHTS; further: nearly all actives have a fitted effect of over 60% in size
Procedure, shortened: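 In this cytotoxicity screen, the human lymphoblastoid line grew in complete medium with test compounds for 24 hr at 37 C. Cellular ATP served as the viability signal.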

[8] = Cell Viability - LYMP2-007 (AID 979); conditions: LYMP2-007 lymphoblastoid cell viability;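 further: cells exposed to compound for 24 h before reading; nearly all actives have a fitted effect of over 60% in size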
Procedure, shortened: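 Luminescent ATP signal (CellTiter-Glo) serves as the viability read-out after 24 hr compound treatment of lymphoblastoid cells in complete medium at 37 C. Concentration-response data were fitted to the Hill equation to give AC50 values.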

[9] = Cell Viability - LYMP2-008 (AID 980); conditions: LYMP2-008 lymphoblastoid cell viability, qHTS; further: nearly all actives have a fitted effect of over 60% in size
Procedure, shortened: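 qHTS, human lymphoblastoid line, 2500 cells/well; 5 hr preincubation, 24 hr compound, 37 C. CellTiter-Glo ATP luminescence. AC50 via Hill equation. Tetraoctylammonium bromide positive control.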

[10] = Cell Viability - LYMP2-010 (AID 981); conditions: LYMP2-010 lymphoblastoid cell viability, qHTS; further: nearly all actives have a fitted effect of over 55% in size
Procedure, shortened: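 Luminescent ATP signal (CellTiter-Glo) served as the viability read-out. Cells of the human lymphoblastoid line were treated with compound over a concentration range for 24 hours at 37 C, and AC50 values came from Hill-equation modeling.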

[11] = Cell Viability - LYMP2-012 (AID 982); conditions: LYMP2-012 lymphoblastoid cell viability qHTS
[12] = Cell Viability - LYMP2-014 (AID 983); conditions: LYMP2-014 lymphoblastoid cells, viability qHTS; further: nearly all actives have a fitted effect of over 50% in size
Procedure, shortened: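 Luminescent ATP signal (CellTiter-Glo, 30 min at room temperature) serves as the viability read-out after 24 hr compound exposure at 37 C. Cells were seeded at 2500 per well and settled 5 hr beforehand.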

[13] = Cell Viability - LYMP2-016 (AID 984); conditions: LYMP2-016 lymphoblastoid cell viability, qHTS; further: nearly all actives have a fitted effect of over 55% in size
Procedure, shortened: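 Concentration-dependent ATP depletion measured in LYMP2-016 lymphoblastoid cells, 24 h, 37 C; luciferase-based luminescent detection; Hill-equation AC50.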

[14] = Cell Viability - LYMP2-018 (AID 985); conditions: LYMP2-018 lymphoblastoid cells, viability (qHTS); further: nearly all actives have a fitted effect of over 50% in size
Procedure, shortened: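 Luminescent ATP signal (CellTiter-Glo, read after 30 min at room temperature) reports viable cells after 24 hr compound treatment at 37 C. Concentration-response data were fitted to the standard Hill equation for AC50.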

[15] = Cell Viability - LYMP2-020 (AID 986); further: nearly all actives have a fitted effect of over 55% in size
Procedure, shortened: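 Luminescent ATP signal (CellTiter-Glo, 30 min at room temperature) is the read-out after 24 h compound treatment of lymphoblastoid cells at 37 C. AC50 values come from Hill-equation fits across concentrations.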

[16] = Cell Viability - LYMP2-022 (AID 987); conditions: LYMP2-022 lymphoblastoid cell viability; further: nearly all actives have a fitted effect of over 55% in size
Procedure, shortened: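 qHTS: human lymphoblastoid cells 2500/well; 5 hr 37 C; cpd added; 24 hr 37 C; CellTiter-Glo, 30 min RT; luminescence. AC50 via Hill fit; tetraoctylammonium bromide positive ctrl.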

[17] = Cell Viability - LYMP2-024 (AID 988); conditions: LYMP2-024 lymphoblastoid cell viability; further: nearly all actives have a fitted effect of over 60% in size
Procedure, shortened: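 Steps: seed 2500 cells/well, 5 hr 37 C; add compound, 24 hr 37 C; add CellTiter-Glo, 30 min room temperature; read luminescence. AC50 derived by Hill modelling of concentration-dependent ATP loss.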

[18] = Cell Viability - LYMP2-026 (AID 989); conditions: LYMP2-026 lymphoblastoid cell viability, qHTS; further: nearly all actives have a fitted effect of over 50% in size
Procedure, shortened: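 Luminescent ATP signal (CellTiter-Glo, 30 min room temperature) measures viable lymphoblastoid cells after 24 hr compound treatment at 37 C. Decreased ATP reflects acute toxicity; AC50 values come from Hill-equation modeling.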

[19] = Cell Viability - LYMP1-002 - Assay at 24 hr (AID 993); conditions: LYMP1-002 lymphoblastoid cells viability
Procedure, shortened: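 Cells plated 2500/well, 5 hr 37 C; compounds added, 24 hr 37 C; CellTiter-Glo added, 30 min RT; luminescence read. Tetraoctylammonium bromide positive control. Hill-equation AC50.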

[20] = Cell Viability - LYMP1-002 - Assay at 40 hr (AID 994); conditions: LYMP1-002 lymphoblastoid cell viability; further: nearly all actives have a fitted effect of over 60% in size
Procedure, shortened: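 Luminescent ATP signal served as the viability readout, with decreases taken as toxicity. Cells were treated with compounds across a concentration range for 40 hours at 37 C, and AC50 values came from standard Hill modeling.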

Measured: Potency
Potency means the concentration at half of the fitted maximal effect.

O=C1c2c(O)ccc([N+](=O)[O-])c2C(=O)c2c([N+](=O)[O-])ccc(O)c21
active: [1] 31.6 µM | [2] 39.8 µM | [3] 39.8 µM | [4] 39.8 µM | [5] 39.8 µM | [6] 39.8 µM | [7] 31.6 µM | [8] 39.8 µM | [9] 31.6 µM | [10] 31.6 µM | [11] 39.8 µM | [12] 39.8 µM | [13] 31.6 µM | [14] 39.8 µM | [15] 39.8 µM | [16] 39.8 µM | [17] 39.8 µM | [18] 39.8 µM | [19] 39.8 µM | [20] 39.8 µM
